40 compounds from the supplement of paper PMC13380429 can be followed below.

Counter-ions that a name gives are not always drawn.

In the assay the test system is Vero E6 infected with SARS-CoV-2. In words: morphology score (similarity to uninfected cells); higher = more like uninfected cells. Particulars: 24 h.
The compound `CCC(=O)NC1CCc2cccc(OC)c2C1` (stereo not given) (10 µM) displayed a morphology score of -0.0478.

`Cc1cc(C)c2c(N)c(C(=O)NCc3ccc(Cl)cc3)sc2n1` (10 µM) returned a morphology score of 0.0846.

Take `CC(O)(CS(=O)(=O)c1ccc(F)cc1)C(=O)Nc1ccc(C#N)c(C(F)(F)F)c1` (stereo not given) [bicalutamide] (10 µM): the morphology score is -0.00454.

For `CC(C)(C)NCC(O)c1ccccc1Cl` (stereo not given) [tulobuterol] (10 µM), the morphology score was -0.0152.

In turn, `CN[C@@H]1[C@H](O[C@H]2[C@H](O[C@H]3[C@H](O)[C@@H](O)[C@H](N=C(N)N)[C@@H](O)[C@@H]3N=C(N)N)O[C@@H](C)[C@]2(O)C=O)O[C@@H](CO)[C@H](O)[C@H]1O` [STREPTOMYCIN SULFATE [5mM; 10% aq DMSO + 5mM ethanolamine]] (10 µM) registered a morphology score of 0.104.

The compound `COC(=O)Nc1nc2cc([S+]([O-])c3ccccc3)ccc2[nH]1` (stereo not given) [oxfendazole] (10 µM) yielded a morphology score of 0.15.

On to `CN(C)c1ccc(/C=C2\CCCN=C2c2cccnc2)cc1` [DMAB-anabaseine] (10 µM), for which the morphology score came to 0.121.

For the compound `C[C@@H](C(=O)O)c1ccc(-c2ccccc2)c(F)c1` (racemic) [flurbiprofen-(+/-)] (10 µM), the morphology score came to 0.232.

`C#Cc1cccc(Nc2ncnc3cc(OC)c(OCCCCCCC(=O)NO)cc23)c1` (0.833333 µM) returned a morphology score of -0.262.

As for `CC(=O)N[C@H]1[C@H]([C@H](O)[C@H](O)CO)OC(O)(C(=O)O)C[C@@H]1O` (mixture of isomers) [aceneuramic-acid] (10 µM), the morphology score amounted to 0.0132.

The compound `CC(C)c1cc(C(=O)N2Cc3ccc(CN4CCN(C)CC4)cc3C2)c(O)cc1O` (10 µM) had a morphology score of 0.185.

As for `Cc1c(C)c2c(c(C)c1O)CC[C@@](C)(CCC[C@H](C)CCC[C@H](C)CCCC(C)C)O2` [vitamin-E] (10 µM), the morphology score was -0.299.

With `Oc1ccc2c3c1O[C@H]1c4[nH]c5ccccc5c4C[C@@]4(O)[C@@H](C2)N(CC2CC2)CC[C@]314` [naltrindole] (10 µM), the morphology score was -0.0968.

`CCOC(=S)SSC(=S)OCC` [dixanthogen] (10 µM) showed a morphology score of -0.0377.

`Cn1cc(-c2ccc3nnc(C(F)(F)c4ccc5ncccc5c4)n3n2)cn1` (10 µM) returned a morphology score of 0.39.

Regarding `O=C1NC(=O)C(=Cc2ccc(-c3ccc(F)cc3)o2)S1` (stereo in doubt) (10 µM), the morphology score came out at 0.0111.

`CC/C(=C(\c1ccc(O)cc1)c1ccc(OCCN(C)C)cc1)c1ccccc1` [afimoxifene] (10 µM) registered a morphology score of 0.801.

`Cc1sc2c(c1C)C(c1ccc(Cl)cc1)=N[C@@H](CC(N)=O)c1nnc(C)n1-2` (0.833333 µM) came in with a morphology score of -0.0333.

`Nc1c(-c2cccc(C(F)(F)F)c2)nsc1C(=O)O` [amflutizole] (10 µM) yielded a morphology score of 0.00564.

`NCCNC(=O)c1ccc(Cl)cn1` [lazabemide] (10 µM) had a morphology score of 0.0341.

In the case of `CCN(c1ccccc1)c1cc(=NC)n(C)c(C)n1` (10 µM), the morphology score amounted to 0.203.

`CCCCc1ccc(O)cc1O` [rucinol] (10 µM) registered a morphology score of -0.0981.

In turn, `CC(=O)Oc1cc(C(F)(F)F)ccc1C(=O)O` [triflusal] (10 µM) registered a morphology score of 0.126.

`COc1ccc(-c2nc(-c3ccc(-c4cccc(Cl)c4)o3)[nH]c2-c2ccc(OC)cc2)cc1` [neurodazine] (10 µM): the morphology score worked out at 0.198.

Take `CC/C(=C(/c1ccc(OCCN(C)C)cc1)c1cccc(O)c1)c1ccccc1` [droloxifene] (10 µM): the morphology score is 0.73.

For `Nc1cc(-c2ccncc2)c[nH]c1=O` [amrinone] (10 µM), the morphology score is 0.00166.

`CC(C)CN(C[C@@H](O)[C@H](Cc1ccccc1)NC(=O)O[C@H]1CCOC1)S(=O)(=O)c1ccc(N)cc1` [amprenavir] (10 µM) gave a morphology score of 0.0911.

For the compound `Cc1ccc(Cl)c(OC[C@H](O)CNC(C)C)c1` [1-(2-chloro-5-methylphenoxy)-3-(isopropylamino)-2-propanol] (10 µM), the morphology score turned out to be 0.0769.

With `COc1cccc2c1C(=O)c1c(O)c3c(c(O)c1C2=O)C[C@@](O)(C(=O)CO)C[C@@H]3O[C@H]1C[C@H](N2CCO[C@H](OC)C2)[C@H](O)[C@H](C)O1` [nemorubicin] (0.833333 µM), the morphology score worked out at 0.0228.

The compound `NC(=O)CN1CC(O)CC1=O` (stereo not given) [oxiracetam] (10 µM) yielded a morphology score of -0.00498.

Turning to `NCC(CC(=O)O)c1ccc(Cl)cc1` (stereo not given) [baclofen] (10 µM), the morphology score came out at 0.138.

In turn, `O=C(Nc1ccc(CN2CCOCC2)cc1)c1ccc(-c2cccc(Cl)c2)o1` (10 µM) returned a morphology score of 0.194.

`Nc1ncnc2c1ncn2[C@@H]1O[C@H](COP(=O)(O)OP(=O)(O)OP(=O)(O)O)[C@@H](O)[C@H]1O` (10 µM) registered a morphology score of -0.0072.

As for `O=S(=O)(c1ccccc1)c1cnc2c(N3CCNCC3)cccc2c1` (10 µM), the morphology score is -0.0691.

The compound `C[C@H](CCC(=O)O)[C@H]1CC[C@H]2[C@@H]3CC[C@@H]4C[C@H](O)CC[C@]4(C)[C@H]3CC[C@]12C` [lithocholic-acid] (10 µM) gave a morphology score of 0.0318.

With `Cc1c(C(=O)NC2CCCCC2)sc2nc3ccc(N)cc3n12` (10 µM), the morphology score amounted to 0.0842.

With `O=C(Nc1ccncc1)c1cc([N+](=O)[O-])ccc1Cl` (10 µM), the morphology score was determined as 0.143.

`O=C(O)CC1CC(c2ccccc2)=NO1` (stereo not given) (10 µM): the morphology score was -0.0313.

For the compound `CCOC(=O)n1ccn(C)c1=S` [carbimazole] (10 µM), the morphology score worked out at 0.159.

`CCN(CC)Cc1cc(Nc2ccnc3cc(Cl)ccc23)ccc1O` [amodiaquine] (10 µM) came in with a morphology score of 0.839.
